Results reported in PubChem BioAssay (NCI).
This is part of a sample that, as a whole, favours compounds with a hit. Of some 83,000 tested, about 20% had one in any assay.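 Testing used 96-well plates and a 48-hour single-concentration exposure. Example: -40 means 40% of the starting cells died.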 Values without a mark were called inactive. The source made the active and inactive calls. How the source made its calls: active means growth percent below 10; inactive means the rest.

Columns and labels:
Experiment in all cases: NCI-60 one-dose screen, 48 h (100 = growth as untreated, 0 = no growth, -100 = all killed)
Conditions in all cases: 10 µM unless noted
HCT-15 colon = system: HCT-15 colon
HT29 colon = system: HT29 colon
SNB-75 CNS = system: SNB-75 CNS
SNB-19 CNS = system: SNB-19 CNS
U251 CNS = system: U251 CNS
PC-3 prostate = system: PC-3 prostate
SK-MEL-5 melanoma = system: SK-MEL-5 melanoma
UACC-62 melanoma = system: UACC-62 melanoma
SK-MEL-28 melanoma = system: SK-MEL-28 melanoma
LOX IMVI melanoma = system: LOX IMVI melanoma

| Compound | growth (HCT-15 colon) | growth (HT29 colon) | growth (SNB-75 CNS) | growth (SNB-19 CNS) | growth (U251 CNS) | growth (PC-3 prostate) | growth (SK-MEL-5 melanoma) | growth (UACC-62 melanoma) | growth (SK-MEL-28 melanoma) | growth (LOX IMVI melanoma) |
| --- | --- | --- | --- | --- | --- | --- | --- | --- | --- | --- |
| Cn1c(-c2ccc(Br)cc2)c(O)c(=O)c2c(F)cccc21 | 23.9% | 36.6% | 92.2% | 52.8% | 34.3% | 105% | 54.2% | 37.6% | 67.2% | – |
| CCCCCC(=O)OCC(=O)O[C@@H]1C[C@]2(C(C)C)O[C@@]1(C)[C@@H]1CC[C@@H](C)[C@H]1[C@@H]2OC(=O)/C=C/c1ccccc1 | 68.8% | 56.1% | 89% | 87% | 65.9% | 55.5% | 95.7% | 62.1% | 101% | – |
| Cc1ccc(/C=C2\CN(C(=O)OC(C)(C)C)C/C(=C\c3ccc(C)cc3)C2=O)cc1 | 1.94% (active) | -49.9% (active) | 79.7% | 71.4% | 12.4% | 29.9% | 78.9% | 56.5% | 87.3% | – |
| CCOC(=O)c1cnc2ccccc2c1Cl | 101% | 101% | 78.2% | 99.2% | 102% | 90.9% | 88.1% | 95.2% | 103% | – |
| C=CCn1c(SCC(=O)Nc2ccc(C(=O)/C=C/c3cc4cc(OC)ccc4nc3Cl)cc2)nnc1-c1ccc(Br)cc1 | 84.2% | 73.8% | 74.8% | 78.4% | 82.5% | 68.2% | 82.9% | 72.9% | 99.9% | – |
| OCCOCCN(Cc1ccccn1)Cc1cc(I)cc(I)c1O | 24.2% | 98.5% | 99.9% | 94.7% | 83.5% | 75.5% | 93.9% | 94.8% | 95.4% | 62.3% |
| N#Cc1c(N)nnn1Cc1cc(=O)oc2c1ccc1ccccc12 | 102% | 101% | 88.7% | 91.7% | 97.5% | 93.4% | 97.6% | 92.5% | 113% | – |
| C=C(C)[C@@H]1CC[C@]2(C(=O)O)CC[C@]3(C)[C@H](CC[C@@H]4[C@@]5(C)C[C@@H](Cc6cn(CCO[C@@H]7O[C@H](COC(C)=O)[C@H](OC(C)=O)[C@H](OC(C)=O)[C@H]7OC(C)=O)nn6)[C@H](O)C(C)(C)[C@@H]5CC[C@]43C)[C@@H]12 | 70.1% | 77.9% | 66.5% | 64.5% | 57.4% | 54.9% | 53.5% | 63.7% | 76.5% | – |
| O=C1/C(=C/c2cccs2)SC(=S)N1CCCN1CCOCC1 | 83.6% | 103% | 99% | 92.5% | 94.8% | 75.5% | 95.3% | 79.1% | 95.8% | – |
| CCOC(=O)c1nc(Nc2ccc(NC(=O)Nc3ccc(F)cc3)cc2)c2ccccc2n1 | 100% | 106% | 78.7% | 98% | 103% | 103% | 93.9% | 101% | 105% | 90.9% |
| O=C(O)/C(=C\c1ccc(Cl)cc1)c1ccc(Cl)cc1 | 86.9% | 93.6% | 74.2% | 103% | 91.9% | 89.8% | 96.4% | 94.3% | 95.9% | – |
| O=C1c2ccc3c4ccc5c6c(ccc(c7ccc(c2c37)C(=O)N1CCC[P+](c1ccccc1)(c1ccccc1)c1ccccc1)c64)C(=O)N(CCC[P+](c1ccccc1)(c1ccccc1)c1ccccc1)C5=O | 67.9% | 26.4% | 131% | 42.4% | 22.3% | – | 18.5% | 54.5% | 15.2% | – |
| COC(=O)c1c2c(c(C)[n+]([O-])c1C)C(=O)C=C(NCc1ccc(Br)cc1)C2=O | -63% (active) | -5.46% (active) | -98.6% (active) | -87.2% (active) | -41% (active) | – | -97.5% (active) | -59.5% (active) | -39.6% (active) | -75.7% (active) |
| CC(C)(C)n1cc(-c2ccnc(NCCNS(=O)(=O)c3cccc4ccccc34)c2)c(-c2cccc(F)c2)n1 | -37.2% (active) | -29.6% (active) | -17.6% (active) | 27.5% | -18.7% (active) | – | -97.1% (active) | 8% (active) | -2.58% (active) | -86.8% (active) |
